Bioassay records: PubChem BioAssay, The Scripps Research Institute Molecular Screening Center
Sampled rows, rich in hits. Any-hit rate of the full collection: about 3.5%.
MITF inh: inhibitors of human MITF. O75030. AlphaScreen MITF homodimerization, bead proximity signal. inhibition, % at 2.6 µM. hit rate 0.91% among 650,000. AID 1259374; in the data active = inhibition above about 50%
GPR151 activ: human GPR151 activation; Q8TDV0; PathHunter beta-arrestin GPR151 cells, luminescence; activation, % at 11.2 µM; hit rate 1% among 650,000; AID 1508602; in the data active = activation above about 4.9%
FBW7 activator: activators of human E3 ligase FBW7; Q969H0; AlphaScreen FBW7–phospho-cyclin E peptide binding, activator screen; normalized activity (activation), % at 26.1 µM; hit rate 0.13% among 650,000; in the data active = normalized activity above about 1.9%;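 also: purified mutant Fbw7 with reduced substrate affinity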
TEAD-YAP inh: TEAD-YAP interaction inhibition; HEK-TIYL cells, TEAD-Gal4/YAP UAS-luciferase luminescence; inhibition, % at 9.12 µM; hit rate 1.4% among 640,000; in the data active = inhibition above about 32%
GPR151 confirm: confirmation of human GPR151 activators; shares compounds with GPR151 activ; GPR151 PathHunter beta-arrestin cells, luminescence, 90 min; % of EA-reagent control over plate median; activation, % at 11.2 µM; 6,700 tested, under 10 active; AID 1508609;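 active = mean percent activation across replicates above the confirmation screen cutoff of 4.91%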
GPR119 counter: GPR119 activation, counter-screen for GPR151 activators | shares compounds with GPR151 activ | GPR119 PathHunter beta-arrestin cells, luminescence, 90 min; 0 = compound-well median, 100 = enzyme-acceptor control | activation, % at 11.2 µM | hit rate 0.3% among 6,700;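 active = mean percent activation in the counterscreen above 29.09%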;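 also: counterscreen on off-target GPR119 to flag nonselective hits from the GPR151 activator screen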
Target sequence (Q8TDV5 whole entry, looked up): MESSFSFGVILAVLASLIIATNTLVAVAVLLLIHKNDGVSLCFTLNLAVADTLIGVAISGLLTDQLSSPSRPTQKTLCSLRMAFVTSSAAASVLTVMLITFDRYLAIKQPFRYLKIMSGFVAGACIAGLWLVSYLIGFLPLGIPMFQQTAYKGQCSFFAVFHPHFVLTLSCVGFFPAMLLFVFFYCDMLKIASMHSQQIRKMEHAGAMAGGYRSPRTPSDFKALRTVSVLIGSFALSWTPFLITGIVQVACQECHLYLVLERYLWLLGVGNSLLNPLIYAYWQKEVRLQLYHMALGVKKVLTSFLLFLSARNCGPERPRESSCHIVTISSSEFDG
A number is an active result.

How did O=C(CN1C(=O)c2ccccc2C1=O)Nn1c(-c2cccc(Cl)c2)nc2ccccc2c1=O do in these assays?
MITF inh: inactive; GPR151 activ: 6.7; FBW7 activator: inactive; TEAD-YAP inh: inactive; GPR151 confirm: inactive; GPR119 counter: inactive

What do the screens show for `COC(=O)c1ccccc1NC(=O)c1cccc(Cl)c1`?
MITF inh: inactive; GPR151 activ: inactive; FBW7 activator: inactive; TEAD-YAP inh: inactive

How did CC(NC(=O)C1CC(Cc2cccc(F)c2)=NO1)c1ccccc1Cl (stereo not given) do in these assays?
MITF inh: inactive; GPR151 activ: inactive; FBW7 activator: inactive; TEAD-YAP inh: inactive

What do the screens show for `Cc1ccccc1C(=O)Nc1ccc(S(=O)(=O)N2CCN(C)CC2)cc1`?
MITF inh: inactive; GPR151 activ: 6.7; FBW7 activator: inactive; TEAD-YAP inh: inactive; GPR151 confirm: inactive; GPR119 counter: inactive

Results for COc1ccc(-c2noc(CC(=O)Nc3cccc(Cl)c3)n2)cc1 ?
MITF inh: inactive; GPR151 activ: inactive; FBW7 activator: inactive; TEAD-YAP inh: inactive

How did COc1cccc(Nc2nc(-c3ccc(OC)c(F)c3)cs2)c1 do in these assays?
MITF inh: inactive; GPR151 activ: inactive; FBW7 activator: inactive; TEAD-YAP inh: inactive

How did COC(=O)[C@@H]1CC[C@H](C)[C@@H](c2ccc(C)cc2)N1C(=O)c1ccc(/C=N/OC[C@@H](O)[C@H]2O[C@@H]3OC(C)(C)O[C@@H]3[C@H]2O)cc1 do in these assays?
MITF inh: inactive; GPR151 activ: 6.7; FBW7 activator: inactive; GPR151 confirm: inactive; GPR119 counter: inactive

What do the screens show for `O=C(NCc1nc2ccccc2[nH]1)c1ccnc(N2CCOCC2)c1`?
MITF inh: inactive; GPR151 activ: inactive; FBW7 activator: inactive; TEAD-YAP inh: inactive

How did CC(Oc1cccc(Br)c1)C(=O)Nc1ccc2c(c1)OCO2 (stereo not given) do in these assays?
MITF inh: inactive; GPR151 activ: 5.4; FBW7 activator: inactive; TEAD-YAP inh: inactive; GPR151 confirm: inactive; GPR119 counter: inactive

What do the screens show for `CCOc1cc(/C=N/NC(=O)Cn2nnc(-c3ccccc3)n2)ccc1O`?
MITF inh: inactive; GPR151 activ: inactive; FBW7 activator: inactive; TEAD-YAP inh: inactive

How did COc1cccc(CNC(=O)c2cc3ccc(-c4ccncc4)cc3n2C)c1 do in these assays?
MITF inh: inactive; GPR151 activ: 7.8; FBW7 activator: inactive; TEAD-YAP inh: inactive; GPR151 confirm: inactive; GPR119 counter: inactive

Results for Nc1c(C(=O)Nc2ccccc2)sc2nc3c(cc12)CCC3 ?
MITF inh: inactive; GPR151 activ: inactive; FBW7 activator: inactive; TEAD-YAP inh: inactive

Results for CCNC(=O)C(=O)NCC1CCCN1S(=O)(=O)c1ccc(C)cc1 (stereo not given) ?
MITF inh: inactive; GPR151 activ: 6.2; FBW7 activator: inactive; TEAD-YAP inh: inactive; GPR151 confirm: inactive; GPR119 counter: inactive

How did COc1ccc2nc(N3CCC(C(=O)N4CCCC4)CC3)sc2c1 do in these assays?
MITF inh: inactive; GPR151 activ: 6.9; FBW7 activator: inactive; TEAD-YAP inh: inactive; GPR151 confirm: inactive; GPR119 counter: inactive

How did CCOc1ccccc1NC(=O)CCc1nnc2ccc(N3CCCCC3)nn12 do in these assays?
MITF inh: inactive; GPR151 activ: inactive; FBW7 activator: inactive; TEAD-YAP inh: inactive

What do the screens show for `COC(=O)c1c(NC(=O)c2ccc(S(=O)(=O)N(C)C)cc2)sc2c1CCN(C(C)=O)C2`?
MITF inh: inactive; GPR151 activ: inactive; FBW7 activator: inactive; TEAD-YAP inh: inactive

What do the screens show for `Fc1ccccc1/C=N\Nc1nc2ccccc2o1`?
MITF inh: inactive; GPR151 activ: 11.0; FBW7 activator: inactive; TEAD-YAP inh: inactive; GPR151 confirm: inactive; GPR119 counter: inactive

How did O=C(Nc1ccccc1OC(F)F)c1ccc(F)cc1 do in these assays?
MITF inh: inactive; GPR151 activ: inactive; FBW7 activator: inactive; TEAD-YAP inh: inactive

What do the screens show for `O=C(COc1ccc(Cl)cc1)Nc1ccc(Br)cn1`?
MITF inh: inactive; GPR151 activ: inactive; FBW7 activator: inactive; TEAD-YAP inh: inactive

Results for CN1CCN(Cc2cccc(Oc3ccccc3)c2)CC1 ?
MITF inh: inactive; GPR151 activ: inactive; FBW7 activator: inactive; TEAD-YAP inh: inactive

How did FC(F)(F)c1cccc(CN2CCSCC2)c1 do in these assays?
MITF inh: inactive; GPR151 activ: inactive; FBW7 activator: inactive; TEAD-YAP inh: inactive

How did CS(=O)(=O)N(CC(=O)NCCC1=CCCCC1)c1ccc(F)c(Cl)c1 do in these assays?
MITF inh: inactive; GPR151 activ: inactive; FBW7 activator: inactive; TEAD-YAP inh: inactive

How did COc1ccc(NC(=O)C2C3C=CC4(O3)C2C(=O)N(C(C)CCc2ccccc2)C4C(=O)NC2CCCC(C)C2C)cc1 (stereo not given) do in these assays?
MITF inh: inactive; GPR151 activ: 7.0; FBW7 activator: inactive; TEAD-YAP inh: inactive; GPR151 confirm: inactive; GPR119 counter: inactive

What do the screens show for `COc1cc(/C=C2\SC(=S)NC2=O)ccc1OS(=O)(=O)c1ccccc1`?
MITF inh: inactive; GPR151 activ: 7.9; FBW7 activator: inactive; TEAD-YAP inh: inactive; GPR151 confirm: inactive; GPR119 counter: inactive

Results for CCCC(=O)Nc1nn2c(CC(C)C)nnc2s1 ?
MITF inh: inactive; GPR151 activ: 7.1; FBW7 activator: inactive; TEAD-YAP inh: inactive; GPR151 confirm: inactive; GPR119 counter: inactive

How did Cn1cc(CCC(=O)NC2CCN(Cc3ccccc3)CC2)c2ccccc21 do in these assays?
MITF inh: inactive; GPR151 activ: 5.9; FBW7 activator: inactive; TEAD-YAP inh: inactive; GPR151 confirm: inactive; GPR119 counter: inactive

How did COc1cc2[nH]c(=S)nc(NCCCN3CCCC3)c2cc1OC do in these assays?
MITF inh: inactive; GPR151 activ: inactive; FBW7 activator: inactive; TEAD-YAP inh: inactive

What do the screens show for `COc1ccc(-c2nnc(SCC(=O)Nc3cccc(Cl)c3C)nc2-c2ccc(OC)cc2)cc1`?
MITF inh: inactive; GPR151 activ: 5.8; FBW7 activator: inactive; TEAD-YAP inh: inactive; GPR151 confirm: inactive; GPR119 counter: inactive

Results for COc1cccc(C(NC(=O)C2CCN(C(=O)OC(C)C)CC2)c2ccccn2)c1 (stereo not given) ?
MITF inh: inactive; GPR151 activ: inactive; FBW7 activator: inactive; TEAD-YAP inh: inactive

What do the screens show for `Cc1ccc(NC(=O)NCC2(O)CCCC2)cc1C`?
MITF inh: inactive; GPR151 activ: 7.5; FBW7 activator: inactive; TEAD-YAP inh: inactive; GPR151 confirm: inactive; GPR119 counter: inactive

What do the screens show for `CC(C)c1ccc(OCC(=O)NC(C)(C)C)cc1`?
MITF inh: inactive; GPR151 activ: inactive; FBW7 activator: inactive; TEAD-YAP inh: inactive

What do the screens show for `CCNc1ccc(C(=O)OCC(=O)OC(C)(C)C)cc1[N+](=O)[O-]`?
MITF inh: inactive; GPR151 activ: inactive; FBW7 activator: inactive; TEAD-YAP inh: inactive
